Measured values published in PubChem BioAssay (NCI).
The panel holds about 79,000 compounds, 15% with a hit somewhere; the sample as a whole holds those more often. A number with no mark means an inactive call. The source made the active and inactive calls. No stated cut-off is given here; in the data, active means growth inhibition above about 70%; inactive means the rest. Where a SMILES comes first, the peptide text is derived from it. The star is where a group is joined. Cbz = O=C(OCc1ccccc1)*

Assays:
[1] = NCI Yeast Anticancer Drug Screen. Data for the rad50 strain (AID 155);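 further: 0% = growth of vehicle-only cultures of the same strain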; details: S. cerevisiae rad50 strain growth inhibition; at 50.0 µM; hits give high values
In short: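 Vehicle-treated cultures provide the reference for the growth inhibition reported for compound-exposed, repair-deficient yeast.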

[2] = NCI Yeast Anticancer Drug Screen. Data for the mec2-1 strain (AID 157); details: S. cerevisiae mec2-1 strain, at 50.0 µM, hits give high values
In short: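 Strain: mec2-1 (DNA repair/cell cycle alteration). Compound exposure, then growth measured; inhibition expressed relative to vehicle.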

[3] = NCI Yeast Anticancer Drug Screen. Data for the sgs1 mgt1 strain (AID 161);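 further: 0% = growth of cultures given vehicle only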; details: S. cerevisiae sgs1 mgt1 strain, at 50.0 µM, hits give high values
In short: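 Read-out: growth inhibition vs vehicle controls. Cells: mutant yeast strain deficient in DNA damage repair.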

[4] = NCI Yeast Anticancer Drug Screen. Data for the cln2 rad14 strain (AID 165);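 further: 0% = growth equal to vehicle treated cultures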; details: S. cerevisiae cln2 rad14 strain, at 50.0 µM, hits give high values
In short: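 Compounds are applied to the cln2 rad14 yeast strain, and growth is then compared with that of vehicle-treated cultures to give inhibition.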

[5] = NCI Yeast Anticancer Drug Screen. Data for the bub3 strain (AID 167); details: S. cerevisiae bub3 mutant strain, at 50.0 µM, hits give high values
In short: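 Mutant yeast screening strain plus compound; vehicle-treated cultures serve as the 0% inhibition reference.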

[6] = NCI Yeast Anticancer Drug Screen. Data for the mlh1 rad18 strain (AID 175); details: S. cerevisiae mlh1 rad18 strain growth inhibition; at 50.0 µM; hits give high values
In short: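 Read-out is yeast growth inhibition, calculated against vehicle-only controls. The compound was applied to a strain engineered with DNA damage repair alterations.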

Compound | growth inhibition [1] | growth inhibition [2] | growth inhibition [3] | growth inhibition [4] | growth inhibition [5] | growth inhibition [6]
Cc1ccc(S(=O)(=O)NC(=O)c2ncn(C3OC(CO)C(O)C3O)c2N)cc1 (stereo not drawn) | -5.15% | 10.8% | 12.7% | 15.1% | 1.5% | 1.55%
Cn1cnc([N+](=O)[O-])c1Cl | 43.4% | -3.6% | -2.2% | -7.55% | 19.2% | -1.1%
CC1(C)CC(=O)C2=C(C1)NC(=S)C(C#N)C2c1ccccc1 (stereo not drawn) | 10.2% | -4% | 14.7% | 9.55% | 21.1% | 30.2%
NCCSC(O)(C(F)(F)F)C(F)(F)F | 19.6% | 8.85% | 3.05% | -15.2% | 1.2% | 23%
Cc1ccoc1 | 12.5% | -18.1% | 6.45% | 11.8% | 26.8% | 15.8%
OCc1ccc2ccccc2n1 | 24% | -1.2% | 21.6% | -1.55% | 12.7% | 31.1%
Cc1cc(C)c[n+](-c2nc3c([O-])n(C)c(=O)n(C)c-3n2)c1 | -5.35% | 3.15% | -17.8% | -5.45% | -8.25% | -4.15%
Cc1ccc([N+](=O)[O-])cc1NC(=O)C(=O)C(C(=O)c1ccccc1F)C1OC(=O)c2ccccc21 (stereo not drawn) | -3.1% | 5.7% | -14.4% | 13.1% | -1.1% | -1.9%
Cc1ccc([N+](=O)[O-])cc1N=C=O | -38.5% | -43.9% | -31.1% | -34% | -32.8% | -56.3%
O=C/C=C/c1ccc2c(c1)OC(CO)C(c1ccc(O)c(O)c1)O2 (stereo not drawn) | 9.15% | 2.2% | 6.7% | 8.15% | 9.7% | 3.2%
COc1cc(Br)c(CC(=O)c2ccc3c(c2)OCO3)cc1OC | 1.65% | 12.8% | 7.9% | -0.7% | 0% | 15.2%
Cc1ccccc1-c1c2ccccc2cc2c1ccc1ccccc12 | 12% | -21.7% | -5.05% | -20.9% | 9.35% | 0.35%
COc1ccc2c(c1)C(=O)C1(C2)[C@H](c2ccccc2)C2C(=O)c3cc(OC)ccc3C2[C@H]1c1ccccc1 (stereo partly drawn) | -20.4% | -3% | 11.9% | -5.2% | 21.1% | 9.3%
O=C1C(=Cc2ccc([N+](=O)[O-])cc2)C(=O)c2ccccc21 | 28.9% | 36.6% | 22.1% | 24.1% | 0.15% | 85.5% (active)
COc1cc(/C=C2\SC(=S)N(C=C3C(=O)NC(=O)NC3=O)C2=O)cc(OC)c1OC | 7.5% | -0.75% | 19.1% | 11.8% | 7% | 5.65%
COC(=O)[C@@H]1[C@H](OC(C)=O)CCC2[C@@]3(C[C@@H](c4ccoc4)O[C@@H]3OC)[C@H](C)CC[C@]21C(=O)OC (stereo partly drawn) | -12.4% | -5.1% | -39% | -8.7% | -36.9% | -37.5%
COc1ccc2nc3cc(Cl)ccc3c(NCCC3CCCN4CCCCC34)c2c1 (stereo not drawn) | 33% | 26.4% | 14.6% | 21.6% | 12.4% | 33%
CCOC(=O)c1ccc(N)c(C(O)(C(F)(F)F)C(F)(F)F)c1 | 94.5% (active) | 90.7% (active) | 94.1% (active) | 86.3% (active) | 92% (active) | 95.6% (active)
CC(C)C(C)(O)C#CC(C)(O)C(C)C (stereo not drawn) | 1.4% | 8.85% | 3.25% | -15.5% | 23.9% | 12.1%

Compound | growth inhibition [1] | growth inhibition [2] | growth inhibition [3] | growth inhibition [4] | growth inhibition [5] | growth inhibition [6]
O=C(O)Cc1cc(CC(=O)O)cc(CC(=O)O)c1 | -3.8% | -18.8% | 6.05% | 5.2% | 1.6% | -17.9%
O=C(O)/C=C\C(=O)Nc1ccc2c(c1)-c1ccccc1C2 | -6.95% | -16.4% | -14.6% | -22.4% | -28.1% | 2.15%
Cc1cc(C)c2cnnn2n1 | 10.1% | -14.1% | 0.6% | 15.4% | -21.1% | -2.75%
CC(C)NCC(O)c1ccc(O)c2ncccc12 (stereo not drawn) | 1.95% | 24.3% | 5.9% | 5.15% | -22.1% | -7.15%
CCCCCCCc1cc(OC(=O)c2c(C)cc(OC)cc2O)cc(O)c1C(=O)O | 13.4% | -16.2% | 8.65% | -10% | -14.2% | 16.8%
CC(NCCNC(C)c1ccccc1)c1ccccc1 (stereo not drawn) | 6.65% | -22.3% | -1.25% | -35.1% | 1.85% | 8.45%
c1csc(C(NC2=NCCO2)C2CC2)c1 (stereo not drawn) | -32.9% | -11.2% | -22.9% | -25.1% | -27.5% | 41.8%
Cc1cccc(NCc2ccccc2)c1 | 32.5% | 5.95% | 19.4% | -22.1% | 29.6% | 24.9%
CN(C)CCCNC(=O)CCNC(=O)c1cc(NC(=O)c2cc(NC(=O)c3cc(NC(=O)c4nccn4C)cn3C)cn2C)cn1C | 24.4% | -23.4% | -17.2% | 12.4% | -5.15% | 7.15%
OC1c2ccccc2C(O)c2c1ccc1c2CN(Cc2ccccc2)CC1 (stereo not drawn) | 5.05% | 8.25% | 1.95% | 15.1% | 1.3% | 33.2%
Cn1c(=O)c2c(nc(NCCOC(=S)S)n2C)n(C)c1=O | -44.8% | 1.8% | -10.3% | 32.5% | 5.3% | 15.9%
C(=C1\COC(c2ccccc2)=N1)/c1ccc2c(c1)OCO2 | -13.2% | 14.8% | 13.8% | -19.6% | -5% | 26.9%
CCN(S(C)(=O)=O)S(C)(=O)=O | -7.5% | -2.5% | -4.65% | -37% | 9.55% | -15.8%
COc1cc(C(C)O)c[n+](Cc2ccccc2)c1 (stereo not drawn) | -31.6% | -7.3% | -16.1% | 3.6% | -18.9% | -18.9%
CCc1ccccc1NC(=O)Nc1ccc(C(=O)O)c(O)c1 | 33.6% | 10.2% | 27.4% | 21.4% | 29.8% | 26.4%
S=C1N=C(Cl)/C(=C\c2ccco2)N1 | -4.55% | -18% | 12.1% | 4.2% | 15.9% | -20.6%
COc1cc2c3c(c1)[nH]c(=S)n3C(=O)C(C)S2 (stereo not drawn) | -15.9% | -34.6% | -4.9% | -6% | -3.85% | -25.6%
Cc1ccc(S(=O)(=O)NC2CC3(C)CCC2C3(C)C)cc1 (stereo not drawn) | -0.6% | -20.4% | -5.55% | -46.1% | 14.8% | -4.45%
CC(C)C(NC(=O)C(Cc1ccc(O)cc1)NC(=O)OCc1ccccc1)C(=O)O (stereo not drawn) (Cbz-Tyr-Val-OH; configuration not given here) | 10.2% | -3.25% | -3.85% | -29.6% | -3.15% | 1.8%
